This is part of a sample that, as a whole, favours compounds with a hit. Of some 79,000 tested, about 15% had one in any assay. The source made the active and inactive calls. Rule as the data show it: active = growth inhibition above about 70%; inactive = the rest.
Legend:
[1] = NCI Yeast Anticancer Drug Screen. Data for the rad52 strain (AID 147);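 also: 0% = growth of vehicle-treated control cultures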; conditions: S. cerevisiae rad52 mutant growth inhibition, hits give high values
Summary of the method: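 Yeast strain carrying a DNA damage repair alteration was exposed to test compounds. Growth inhibition was measured relative to vehicle-treated controls.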

[2] = NCI Yeast Anticancer Drug Screen. Data for the wt1 strain (AID 149);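 also: 0% = growth of vehicle-treated wt1 cultures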; conditions: S. cerevisiae wt1 strain (SPY 50644) growth inhibition, hits give high values
Summary of the method: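 Vehicle-normalised growth inhibition; strain wt1; compound exposure.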

[3] = NCI Yeast Anticancer Drug Screen. Data for the rad50EPP+ strain (AID 151);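 also: 0% = growth of vehicle-treated control cultures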; conditions: S. cerevisiae rad50 mutant strain, hits give high values
Summary of the method: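 Yeast strain carrying rad50 alteration (rad50EPP+) exposed to compounds; growth inhibition measured relative to vehicle-treated controls.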

[4] = NCI Yeast Anticancer Drug Screen. Data for the mgt1 strain (AID 153); conditions: S. cerevisiae mgt1 mutant growth inhibition, hits give high values
Summary of the method: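 Yeast mgt1 strain (DNA repair/cell-cycle alteration panel) exposed to compounds; growth inhibition measured relative to vehicle-treated controls.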

[5] = NCI Yeast Anticancer Drug Screen. Data for the rad50 strain (AID 155);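 also: 0% = growth of vehicle-only cultures of the same strain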; conditions: S. cerevisiae rad50 strain growth inhibition, hits give high values
Summary of the method: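 A DNA repair-deficient yeast mutant serves as the test organism; compound-induced growth inhibition is calculated against vehicle-treated cells.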

[6] = NCI Yeast Anticancer Drug Screen. Data for the mec2-1 strain (AID 157); conditions: S. cerevisiae mec2-1 strain, hits give high values
Summary of the method: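 mec2-1 yeast strain, carrying an alteration in DNA damage repair or cell cycle control, was exposed to compounds; growth inhibition was measured relative to vehicle-treated controls.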

[7] = NCI Yeast Anticancer Drug Screen. Data for the rad14 strain (AID 159);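 also: 0% = growth of vehicle-treated control cultures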; conditions: S. cerevisiae rad14 strain growth inhibition, hits give high values
Summary of the method: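 Vehicle-treated cultures served as the baseline for growth inhibition of a DNA repair-mutant yeast strain exposed to each compound.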

[8] = NCI Yeast Anticancer Drug Screen. Data for the sgs1 mgt1 strain (AID 161);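 also: 0% = growth of cultures given vehicle only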; conditions: S. cerevisiae sgs1 mgt1 strain, hits give high values
Summary of the method: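 Yeast cells carrying a defined DNA-repair defect were exposed to test compounds. Growth inhibition was measured relative to vehicle-treated controls.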

[9] = NCI Yeast Anticancer Drug Screen. Data for the CLN2oe strain (AID 163);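 also: 0% = growth of vehicle-only control cultures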; conditions: S. cerevisiae CLN2oe strain, hits give high values
Summary of the method: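 Yeast cells carrying a defined cell-cycle control alteration were exposed to test compounds. Growth inhibition was scored against vehicle-treated control cultures.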

[10] = NCI Yeast Anticancer Drug Screen. Data for the cln2 rad14 strain (AID 165);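 also: 0% = growth equal to vehicle treated cultures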; conditions: S. cerevisiae cln2 rad14 strain, hits give high values
Summary of the method: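 Yeast carrying cln2 and rad14 alterations (cell cycle control and DNA damage repair) were exposed to compounds. Growth inhibition was measured against vehicle-treated controls.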

[11] = NCI Yeast Anticancer Drug Screen. Data for the bub3 strain (AID 167); conditions: S. cerevisiae bub3 mutant strain, hits give high values
Summary of the method: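 Inhibition values come from growth of compound-treated mutant yeast normalised to vehicle-treated controls.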

[12] = NCI Yeast Anticancer Drug Screen. Data for the wt2 strain (AID 169);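 also: 0% = growth of vehicle-treated yeast cultures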; conditions: S. cerevisiae wt2 strain growth inhibition, hits give high values
Summary of the method: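 Yeast cells were exposed to test compounds, and growth inhibition was measured relative to vehicle-treated controls.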

[13] = NCI Yeast Anticancer Drug Screen. Data for the mlh1 strain (AID 171);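 also: 0% = growth of vehicle-treated control cultures of the same strain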; conditions: S. cerevisiae mlh1 strain growth inhibition, hits give high values
Summary of the method: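 Yeast carrying a defined genetic alteration in DNA damage repair or cell cycle control were exposed to test compounds. Growth inhibition was measured relative to vehicle-treated controls.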

[14] = NCI Yeast Anticancer Drug Screen. Data for the sgs1 strain (AID 173);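 also: 0% = growth of vehicle-only control cultures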; conditions: S. cerevisiae sgs1 mutant, hits give high values
Summary of the method: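 Yeast mutant strains carrying defined defects in DNA damage repair or cell cycle control were exposed to test compounds. Growth inhibition was scored against vehicle-treated controls.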

[15] = NCI Yeast Anticancer Drug Screen. Data for the mlh1 rad18 strain (AID 175); conditions: S. cerevisiae mlh1 rad18 strain growth inhibition, hits give high values
Summary of the method: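 Growth inhibition of the yeast strain was measured after compound exposure and expressed relative to vehicle-treated controls. The strain carries defined defects in DNA damage repair.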

[16] = NCI Yeast Anticancer Drug Screen. Data for the rad18 strain (AID 177); conditions: S. cerevisiae rad18 mutant growth inhibition, hits give high values
Summary of the method: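 Yeast carrying a defined DNA damage repair alteration were exposed to compounds. Growth inhibition was expressed relative to vehicle-treated controls.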

[17] = at 5.0 µM (retest, dose inferred, filed as 0.5)
[18] = at 50.0 µM (retest, dose inferred, filed as 5.0)

Measured: growth inhibition

Nc1ccc2c(c1)C(=O)c1cccc(N)c1C2=O
inactive: [1]; at 1.2 µM 6% | [1]; at 3.7 µM 38% | [2]; at 1.2 µM -1% | [2]; at 3.7 µM 6% | [2]; at 11.0 µM 24% | [2]; at 33.0 µM 49% | [2]; at 100.0 µM 61% | [3]; at 1.2 µM 9% | [3]; at 3.7 µM 50% | [4]; at 1.2 µM -1% | [4]; at 3.7 µM 4% | [4]; at 11.0 µM 21% | [4]; at 33.0 µM 63% | [5]; at 1.2 µM 10% | [5]; at 3.7 µM 45% | [5]; [17] 51% | [6]; at 1.2 µM 4% | [6]; at 3.7 µM 16% | [6]; [17] 17% | [6]; at 11.0 µM 38% | [6]; at 33.0 µM 64% | [6]; [18] 68% | [6]; at 50.0 µM 53.9% | [7]; at 1.2 µM 5% | [7]; at 3.7 µM 11% | [7]; at 11.0 µM 29% | [7]; at 33.0 µM 57% | [8]; [17] -9% | [8]; [18] 66% | [8]; at 50.0 µM 42.9% | [9]; at 1.2 µM -2% | [9]; at 3.7 µM 3% | [9]; at 11.0 µM 19% | [9]; at 33.0 µM 37% | [9]; at 100.0 µM 48% | [10]; [17] 8% | [10]; at 50.0 µM 54.6% | [11]; at 1.2 µM -1% | [11]; at 3.7 µM 2% | [11]; [17] 6% | [11]; at 11.0 µM 25% | [11]; at 50.0 µM 57.1% | [12]; at 1.2 µM -2% | [12]; at 3.7 µM 11% | [12]; at 11.0 µM 19% | [12]; at 33.0 µM 56% | [13]; at 1.2 µM 0% | [13]; at 3.7 µM 7% | [13]; at 11.0 µM 32% | [14]; at 1.2 µM -4% | [14]; at 3.7 µM 3% | [14]; at 11.0 µM 37% | [15]; [17] 18% | [16]; at 1.2 µM 5% | [16]; at 3.7 µM 39%
active: [1]; at 11.0 µM 89% | [1]; at 33.0 µM 93% | [1]; at 100.0 µM 92% | [3]; at 11.0 µM 92% | [3]; at 33.0 µM 97% | [3]; at 100.0 µM 92% | [4]; at 100.0 µM 81% | [5]; at 11.0 µM 92% | [5]; at 33.0 µM 95% | [5]; [18] 93% | [5]; at 50.0 µM 89.8% | [5]; at 100.0 µM 93% | [6]; at 100.0 µM 82% | [7]; at 100.0 µM 88% | [10]; [18] 77% | [11]; at 33.0 µM 72% | [11]; [18] 89% | [11]; at 100.0 µM 87% | [12]; at 100.0 µM 72% | [13]; at 33.0 µM 74% | [13]; at 100.0 µM 85% | [14]; at 33.0 µM 79% | [14]; at 100.0 µM 85% | [15]; [18] 93% | [15]; at 50.0 µM 72.5% | [16]; at 11.0 µM 91% | [16]; at 33.0 µM 97% | [16]; at 100.0 µM 93%
